Test results taken from the supplement of paper PMC4723716.

Tested on: Plasmodium falciparum NF54 gametocytes
Experiment: viability index relative to DMSO control (fraction); higher = less gametocyte killing
Conditions: 12.5 µM, incubation time: 72 h
Method in brief: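 P. falciparum NF54 gametocytes at stages I–V were treated with compound at 12.5 µM for 72 hr at 37°C under low oxygen in serum-containing medium (0.50% gametocytemia, 1.25% hematocrit), then stained with MitoTracker Red CMXRos and imaged in serum-free medium containing 500 nM dye. The viability index is the gametocyte particle count divided by the plate mean of solvent-only wells.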

[1] = gametocyte stage: Stage I viability index
[2] = gametocyte stage: Stage II viability index
[3] = gametocyte stage: Stage III viability index
[4] = gametocyte stage: Stage IV viability index
[5] = gametocyte stage: Stage V viability index

| Compound | viability index [1] | viability index [2] | viability index [3] | viability index [4] | viability index [5] |
| --- | --- | --- | --- | --- | --- |
| CC1CN(C(=O)c2sc3ccccc3c2Cl)CC(C)O1 (stereo not given) | 0.768 | 0.756 | 0.97 | 0.912 | 0.989 |
| O=C(NC1CCN(Cc2ccccc2)CC1)c1cc(C(=O)NC2CCN(Cc3ccccc3)CC2)cc(C(=O)NC2CCN(Cc3ccccc3)CC2)c1 | 0.0629 | 0.0649 | 0.0393 | 0.0475 | 0.013 |
| COc1ccc(CCN2C(=O)c3[nH]nc(-c4cc(Cl)c(C)cc4O)c3C2c2ccccc2F)cc1 (stereo not given) | 0.083 | 0.29 | 0.6 | 0.665 | 0.675 |
| Oc1c2c(nc3cc(-c4ccccc4)nn13)CCCC2 | 1.07 | 0.786 | 1.07 | 0.878 | 0.879 |
| COc1nc(Nc2ccc(C(C)C)cc2)nc(OC)n1 | 1.18 | 0.871 | 0.965 | 1.06 | 0.967 |
| CC(C)(C)c1ccc(C(=O)Nc2c3c(nn2-c2cccc(Cl)c2)CSC3)cc1 | 0.469 | 0.508 | 0.825 | 0.747 | 0.701 |
| Cc1nc2ccccc2c(O)c1CC=C(Cl)Cl | 0.814 | 0.962 | 0.897 | 0.87 | 1.06 |
| CCC(=O)Nc1nnc(Cc2ccc(OC)c(OC)c2)s1 | 1.02 | 0.965 | 0.901 | 1.08 | 1.38 |
| O=C(Nc1ccc(-c2nc3cc4ccccc4cc3[nH]2)cc1)c1cccc(Br)c1 | 0.028 | 0.421 | 0.851 | 0.873 | 0.909 |
| Cc1ccc2cc3c(N)c4c(C)ccc(C)c4nc3nc2c1 | 0.0542 | 0.005 | 0.0231 | 0.00316 | 0.026 |
| CC(C)=CCN1CCC(C(=O)Nc2ccc(-c3nc4ccccc4[nH]3)cc2)CC1 | 0.0674 | 0.525 | 0.921 | 0.912 | 0.967 |
| COc1ccc2nc(C)cc(Nc3ccccc3O)c2c1 | 0.139 | 0.625 | 1.04 | 1.09 | 0.912 |
| CN(C)c1ccc(N2C(N)=NC(N)=NC2(C)C)cc1 | 1.05 | 0.931 | 1.04 | 1.05 | 1.21 |
| Cc1ccc2nc(C)cc(Nc3cccc(C(F)(F)F)c3)c2c1 | 0.325 | 0.504 | 0.803 | 0.829 | 0.857 |
| Cc1ccc(OCCCCCCNCCO)c(C)c1 | 1.13 | 1.04 | 1.05 | 0.934 | 0.909 |
| FC(F)(F)c1cccc(Nc2nc(-c3ccccc3)nc3ncccc23)c1 | 1.17 | 1.08 | 1.33 | 1.09 | 1.15 |
| COc1ccc(CCn2c(=N)c(C(=O)NCc3cccnc3)cc3c(=O)n4cccc(C)c4nc32)cc1 | 0.076 | 0.611 | 0.917 | 0.937 | 1.09 |
| Oc1ccc(Cl)cc1CNc1nc2ccccc2[nH]1 | 0.0751 | 0.545 | 0.822 | 0.891 | 0.736 |
| Oc1ccc(-c2nc(-c3ccc4oc5ccc(-c6[nH]c(-c7ccc(O)cc7)nc6-c6ccccc6)cc5c4c3)c(-c3ccccc3)[nH]2)cc1 | 0.000874 | 0 | 0 | 0 | 0.013 |
| O=C(CCc1ccccc1)c1ccccc1OCC(O)CN1CCCCC1 (stereo not given) | 0.00787 | 0.0616 | 0.36 | 0.465 | 0.39 |
| Cc1[nH]c(-c2ccc(F)cc2)cc1C(=O)NC1CCN(Cc2ccccc2)CC1 | 0.131 | 0.502 | 0.744 | 0.881 | 1.09 |
| CCN(CC)CCCNc1ccnc2cc3ccccc3cc12 | 0.0594 | 0.485 | 0.972 | 0.946 | 1.1 |
| OC1CCCCC1C1(NC(=S)Nc2ccccc2)CCCCC1 (stereo not given) | 0.24 | 0.184 | 0.0868 | 0.108 | 0.247 |
| O=C(NC1CCCCC1)C(c1cccs1)N(CCc1ccccc1)C(=O)c1ccco1 (stereo not given) | 0.98 | 0.838 | 1 | 1.04 | 0.961 |
| Cc1ccc(-c2cc(C(=O)Nc3ccc(S(=O)(=O)N4CCCCC4)cc3)[nH]n2)c(O)c1 | 0.453 | 0.939 | 0.973 | 1.09 | 0.967 |
| Cc1sc(NC(=O)c2ccco2)c(C(c2cccnc2)N2CCC(Cc3ccccc3)CC2)c1C (stereo not given) | 0.00962 | 0.0408 | 0.261 | 0.418 | 0.351 |
| CCOc1cccc2sc(N(Cc3cccnc3)C(=O)C3CCCCC3)nc12 | 0.478 | 0.691 | 1.09 | 0.951 | 0.989 |

| Compound | viability index [1] | viability index [2] | viability index [3] | viability index [4] | viability index [5] |
| --- | --- | --- | --- | --- | --- |
| COc1ccc(CCN2CCC(CN(C)Cc3cnn(-c4ccccc4)c3)CC2)cc1 | 0.203 | 0.496 | 0.508 | 0.498 | 0.418 |
| CCOc1ccc(Nc2ccnc3cc(Cl)ccc23)cc1 | 0.0699 | 0.411 | 0.852 | 0.728 | 0.558 |
| COc1ccc2nc(C)cc(Nc3cccc(O)c3)c2c1 | 0.105 | 0.564 | 0.896 | 0.991 | 1.1 |
| CCCN(CCC)CCCNC(=O)c1cc2c(-c3ccc(OC)c(OC)c3)nn(C)c2s1 | 0.302 | 0.754 | 0.996 | 0.954 | 0.868 |
| Cc1cc(C)c2c(c1)OCN(Cc1ccccc1Cl)C2 | 0.0442 | 0.13 | 0.569 | 0.663 | 0.615 |
| Cc1c(C)n(CC(O)CNC2CCCCC2C)c2ccccc12 (stereo not given) | 0.0939 | 0.217 | 0.644 | 0.766 | 0.923 |
| COc1cccc(C(=O)NC(c2ccc(C)cc2)c2cc(Cl)c3cccnc3c2O)c1 (stereo not given) | 0.116 | 0.0583 | 0.0814 | 0.247 | 0.039 |
| O=C(CSc1nccn2nc(-c3ccccc3)cc12)Nc1cc(C(F)(F)F)ccc1Cl | 0.845 | 0.896 | 0.973 | 1.08 | 1.4 |
| CCOc1ccccc1CNC(=O)C1c2ccccc2C(=O)N(CC(C)C)C1c1cccs1 (stereo not given) | 0.579 | 0.549 | 0.795 | 0.793 | 1.08 |
| CCN1CCN(c2c(C(=O)c3ccccc3)cnc3cc(OC)c(OC)cc23)CC1 | 1.03 | 0.988 | 1.22 | 1 | 0.909 |
| CCOc1ccc(C2N(C)c3ccccc3N2C)cc1 | 0.996 | 1.03 | 1.08 | 0.985 | 0.901 |
| CCc1ccc(Nc2cc(C)nc3nc(C)nn23)cc1 | 0.925 | 0.736 | 1.01 | 1.1 | 1.1 |
| CCC(O)c1ccc(Br)cc1NC(=O)c1cccc(Cl)c1 (stereo not given) | 0.0243 | 0.196 | 0.598 | 0.729 | 0.582 |
| O=C(Nc1cccc(C(F)(F)F)c1)c1cc(Cl)ccc1O | 0.00552 | 0.00676 | 0.0184 | 0.0669 | 0.11 |
| O=C(CSc1ccc2nnc(-c3cccc(F)c3)n2n1)Nc1ccc2c(c1)OCO2 | 1.01 | 1.02 | 1.16 | 1.16 | 1.37 |
| COc1cc(C(=O)ON=C(N)Cc2cccc3ccccc23)cc(OC)c1OC | 0.0175 | 0.0391 | 0.157 | 0.12 | 0.0909 |
| COc1ccc(-c2cc3c(SCC(=O)Nc4cc(C(F)(F)F)ccc4Cl)nccn3n2)cc1 | 1.04 | 0.886 | 1.06 | 0.924 | 1.05 |
| CCCCCC(=O)N1c2ccccc2N=C2CC(c3ccc(OC)c(OC)c3)CC(O)=C2C1c1ccc(C(F)(F)F)cc1 (stereo not given) | 0.0365 | 0.0251 | 0.0919 | 0.219 | 0.429 |
| Cc1ccc(Nc2nc(N)c3ccccc3n2)cc1Cl | 0.0341 | 0.49 | 0.695 | 0.753 | 0.481 |
| Cc1cc(NCCN2CCCCC2)c2ccc3ccccc3c2n1 | 0.0508 | 0.404 | 0.536 | 0.495 | 0.132 |
| c1ccc2cc3c(Nc4ccc(N5CCOCC5)cc4)ccnc3cc2c1 | 0.0685 | 0.499 | 0.779 | 1.02 | 1.19 |
| Cc1ccc(N2C3c4ccccc4N(S(=O)(=O)c4ccc(C)cc4)C2c2ccccc2N3S(=O)(=O)c2ccc(C)cc2)cc1 | 0.687 | 0.77 | 0.928 | 0.93 | 0.978 |
| COc1ccccc1CNC(=O)CCn1c(=O)[nH]c2ccsc2c1=O | 0.477 | 0.712 | 1 | 0.805 | 0.769 |
| CCOc1ccc(CN2CCN(CC(O)COc3ccc(OCC(O)CN4CCN(Cc5ccc(OCC)cc5)CC4)cc3)CC2)cc1 (stereo not given) | 0.076 | 0.114 | 0.133 | 0.104 | 0.0519 |
| CCOc1c(Cl)cc(CNCC(O)c2ccccc2)cc1OC (stereo not given) | 0.231 | 0.272 | 0.793 | 0.918 | 0.714 |
| FC(F)(F)c1cccc(CNC2CCN(CCc3ccccc3)CC2)c1 | 0.0431 | 0.464 | 0.856 | 0.83 | 0.802 |
| COc1cccc(Nc2nc(NCCO)c3ccccc3n2)c1 | 0.134 | 0.581 | 0.728 | 0.854 | 0.538 |
